Screens deposited in PubChem by several laboratories.
APOBEC3A inh = blocks human APOBEC3A ssDNA deamination | recombinant A3A, FAM/TAMRA ssDNA deamination fluorescence | P31941 | inhibition, % at 20 µM | 0.41% of 330,000 active;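 active means at least 40% inhibition at 20 µM here, with at most 30% in a related deaminase screen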;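 further: plate controls were A3A with DMSO for no effect and wells lacking A3A enzyme for full effect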
NRP1-CendR mod = modulators of CendR peptide binding to human neuropilin-1. O14786. FAM-RPARPAR peptide binding to NRP-1, fluorescence polarization. inhibition, % at 25 µM. 0.85% of 360,000 active;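 active means inhibition or corrected inhibition above about 18%, plus a signal ratio from 0.5 to 1.5, limit read from the data, passing the limit was not always enough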
Target sequence (O14786 whole entry, looked up): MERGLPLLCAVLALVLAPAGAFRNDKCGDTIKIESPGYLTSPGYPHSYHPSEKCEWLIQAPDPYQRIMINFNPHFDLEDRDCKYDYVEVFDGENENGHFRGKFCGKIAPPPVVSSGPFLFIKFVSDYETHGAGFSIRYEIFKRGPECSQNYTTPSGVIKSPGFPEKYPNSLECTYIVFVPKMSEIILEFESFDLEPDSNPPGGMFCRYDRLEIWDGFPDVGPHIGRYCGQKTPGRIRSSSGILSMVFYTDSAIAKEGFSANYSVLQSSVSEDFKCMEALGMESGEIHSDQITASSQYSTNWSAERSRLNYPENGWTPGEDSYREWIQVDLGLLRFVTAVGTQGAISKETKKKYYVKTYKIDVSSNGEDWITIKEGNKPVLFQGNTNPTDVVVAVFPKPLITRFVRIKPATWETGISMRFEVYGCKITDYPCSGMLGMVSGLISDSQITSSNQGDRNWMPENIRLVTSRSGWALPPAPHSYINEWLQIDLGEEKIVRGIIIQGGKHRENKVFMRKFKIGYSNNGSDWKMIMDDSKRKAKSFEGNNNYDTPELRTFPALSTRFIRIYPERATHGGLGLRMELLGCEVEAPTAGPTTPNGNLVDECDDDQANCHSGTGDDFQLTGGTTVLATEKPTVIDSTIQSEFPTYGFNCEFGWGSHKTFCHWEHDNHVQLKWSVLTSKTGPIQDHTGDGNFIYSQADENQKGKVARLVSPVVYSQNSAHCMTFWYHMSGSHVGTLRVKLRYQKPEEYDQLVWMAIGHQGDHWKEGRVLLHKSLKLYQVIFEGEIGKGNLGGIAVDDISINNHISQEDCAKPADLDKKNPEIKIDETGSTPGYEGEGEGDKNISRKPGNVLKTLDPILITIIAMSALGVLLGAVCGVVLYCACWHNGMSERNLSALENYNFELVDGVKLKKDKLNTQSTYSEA
ALR H2O2 inh = blocks human ALR sulfhydryl oxidase activity; purified ALR, DTT oxidation, H2O2 HRP-luminol luminescence; inhibition, % (no concentration beside the values); 3.8% of 290,000 active; P55789;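 active means mean replicate inhibition above about 79%, with every replicate also reaching it, limit read from the data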
M18AAP inhibitor = PfM18AAP enzyme inhibition | 1.2% of 290,000 active | inhibition, % at 7.35 µM | recombinant PfM18AAP, H-Glu-NHMec fluorogenic cleavage;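 active means inhibition above the campaign mean inhibition over all tested compounds plus 3 SD, cut at about 28% in these data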;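 further: 0% = plate median of test compound wells and 100% = 2 mM ZnCl2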
A3G deaminase = APOBEC3G (human) deaminase inhibition | Q9HC16 | recombinant A3G, ssDNA deamination FAM/TAMRA fluorescence | inhibition, % at 20 µM | 0.28% of 330,000 active;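 active means inhibition of at least 40% at 20 µM, with no more than 30% in the related APOBEC3A deaminase screen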;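 further: plate controls were DMSO wells with A3G for no effect and wells lacking A3G enzyme for full effect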
CR mimetic SO = lowers age-related superoxide in aged yeast cells; S. cerevisiae aged cells, superoxide DHE fluorescence; stronger effect = lower value; superoxide response (% of plate mean), % at 10 µM; 0.18% of 330,000 active; AID 2690;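 active means superoxide response under a set limit, about three screen SD below normal, cut at about 65% in these data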;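 further: yeast aged for seven days with compound at 30 °C before DHE staining; 100% = average MFI of all compound-treated wells on the plate with controls excluded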
* = called active by the depositor. Only some compounds are listed: those with a hit (about 5.2% of all), similar ones and a draw of the others.

`CC(C)[C@H](NC(N)=O)C(=O)NNC(=O)COc1cccc(C(F)(F)F)c1` gave APOBEC3A inh 26.2, NRP1-CendR mod 7.4, M18AAP inhibitor -6.3, A3G deaminase -1.6 and CR mimetic SO 93.6.
`Cc1cc(C)n(CCc2nc(-c3ccco3)cs2)n1` gave APOBEC3A inh 16.2, NRP1-CendR mod -16.1, ALR H2O2 inh 98.5*, M18AAP inhibitor -11.0, A3G deaminase 4.4 and CR mimetic SO 86.8.
`C/C(=N\NC(=O)CNc1cccc(Cl)c1C)c1cccs1` gave APOBEC3A inh -2.1, NRP1-CendR mod 5.8, ALR H2O2 inh 14.0, M18AAP inhibitor 0.7, A3G deaminase -8.2 and CR mimetic SO 111.0.
For CCC1(c2ccccc2)NC(=O)N(CC(=O)Nc2ccc(S(=O)(=O)N3CC(C)CC(C)C3)cc2)C1=O (stereo not drawn) the results were APOBEC3A inh 1.6, NRP1-CendR mod -9.6, ALR H2O2 inh -5.7, A3G deaminase -4.4 and CR mimetic SO 84.6.
CCOc1ccc(C(=O)CN2CCN(S(=O)(=O)c3ccc(F)cc3)CC2)cc1 was read as APOBEC3A inh -2.7, NRP1-CendR mod -8.0, ALR H2O2 inh 5.4, M18AAP inhibitor -4.6, A3G deaminase -5.5 and CR mimetic SO 81.3.
Cn1c(CNC(=O)c2cccs2)n[nH]c1=S was read as APOBEC3A inh -4.0, NRP1-CendR mod -2.7, ALR H2O2 inh 41.5, M18AAP inhibitor 18.7, A3G deaminase -6.1 and CR mimetic SO 88.3.
Screening COc1cc(C(C2C(=O)CC(C)(C)CC2=O)C2C(=O)CC(C)(C)CC2=O)ccc1O returned APOBEC3A inh -5.0, NRP1-CendR mod 6.0, ALR H2O2 inh 29.4, M18AAP inhibitor 10.2, A3G deaminase -10.4 and CR mimetic SO 95.8.
For Cc1cc(OCC(=O)Nc2ccc(CN3CCOCC3)cc2)ccc1Cl the results were APOBEC3A inh -1.1, NRP1-CendR mod 1.7, ALR H2O2 inh -1.7, M18AAP inhibitor 0.0, A3G deaminase -2.8 and CR mimetic SO 103.0.
For COc1cc(C(=O)ON=C2C(C)=CC(=O)C=C2C)cc(OC)c1OC the results were APOBEC3A inh -0.6, NRP1-CendR mod -11.6, ALR H2O2 inh 99.0*, M18AAP inhibitor 9.0, A3G deaminase -2.0 and CR mimetic SO 92.9.
`OCCC1CN(Cc2ccccc2-c2ccco2)CCN1Cc1ccccc1` (stereo not drawn) gave APOBEC3A inh 3.6, NRP1-CendR mod 7.0, ALR H2O2 inh -12.7, M18AAP inhibitor -5.2, A3G deaminase -2.8 and CR mimetic SO 105.5.
For COC(=O)CN1C(=O)[C@H]2[C@@H](c3ccc(C)o3)N3C(=O)CN(Cc4ccccc4)C(=O)[C@@]3(Cc3ccccc3)[C@H]2C1=O the results were APOBEC3A inh -3.2, NRP1-CendR mod -5.1, ALR H2O2 inh 1.9, M18AAP inhibitor -23.4, A3G deaminase -9.5 and CR mimetic SO 94.8.
Screening O=C(Cc1csc(NC(=O)Nc2ccc(Cl)cc2)n1)NCc1cccnc1 returned APOBEC3A inh -3.3, NRP1-CendR mod 34.3*, A3G deaminase -7.8 and CR mimetic SO 90.7.
CCN(CCNC(=O)C1CCN(Cc2nc(-c3ccc(Cl)cc3)oc2C)CC1)c1ccccc1 was read as APOBEC3A inh -4.9, NRP1-CendR mod 2.6, ALR H2O2 inh 98.3*, M18AAP inhibitor -8.7, A3G deaminase -10.8 and CR mimetic SO 102.9.
O=C1/C(=C\c2ccco2)SC(=S)N1C1CCS(=O)(=O)C1 (stereo not drawn) was read as APOBEC3A inh 34.7, NRP1-CendR mod -25.9, ALR H2O2 inh -15.0, M18AAP inhibitor 29.3*, A3G deaminase 19.6 and CR mimetic SO 96.3.
`O=C(Nc1ccc(O)cc1)C1CCCN1S(=O)(=O)c1ccc(F)cc1` (stereo not drawn) gave APOBEC3A inh -3.3, NRP1-CendR mod -8.1, ALR H2O2 inh 98.2*, M18AAP inhibitor 4.1, A3G deaminase -7.9 and CR mimetic SO 98.9.
`O=C(C1CC1c1ccccc1)N1CCOCC1` (stereo not drawn) gave APOBEC3A inh -1.4, NRP1-CendR mod -4.0, ALR H2O2 inh 98.4*, M18AAP inhibitor -1.3, A3G deaminase -3.3 and CR mimetic SO 112.0.
Screening Cc1cc(C)c2c(N)c(S(=O)(=O)Cc3ccccc3)sc2n1 returned APOBEC3A inh -0.9, NRP1-CendR mod 6.1, ALR H2O2 inh 91.2*, M18AAP inhibitor -17.4, A3G deaminase -6.0 and CR mimetic SO 104.6.
`Cc1cccc(OC(C)C(=O)NCc2ccc(S(N)(=O)=O)cc2)c1` (stereo not drawn) gave APOBEC3A inh 1.9, NRP1-CendR mod 4.0, M18AAP inhibitor -0.3, A3G deaminase 1.2 and CR mimetic SO 106.8.
For COc1cccc(CNC(=O)c2ccccc2NC(=O)C2=C(C)OCCS2)c1OC the results were APOBEC3A inh -3.3, NRP1-CendR mod 2.9, ALR H2O2 inh -10.2, M18AAP inhibitor -20.7, A3G deaminase 0.2 and CR mimetic SO 118.2.
For CCCCCCCCCCCCS(=O)(=O)CCC(=O)O the results were APOBEC3A inh 3.3, NRP1-CendR mod 6.1, M18AAP inhibitor 0.4, A3G deaminase -1.1 and CR mimetic SO 96.1.
For COc1ccc(CCNC(=O)c2ccc(N(C)S(=O)(=O)c3ccc(C)cc3)cc2)cc1 the results were APOBEC3A inh 3.5, NRP1-CendR mod 21.4*, ALR H2O2 inh -2.6, M18AAP inhibitor -10.6, A3G deaminase 3.9 and CR mimetic SO 117.8.
For CN(c1ccc(OCC(=O)Nc2cc(Cl)ccc2C(=O)O)cc1)S(=O)(=O)c1ccc(F)cc1 the results were APOBEC3A inh 5.2, NRP1-CendR mod -0.6, ALR H2O2 inh 33.1, A3G deaminase 2.1 and CR mimetic SO 59.2*.
Cc1c(NC(=O)c2c(O)c3ccccc3n(C)c2=O)c(=O)n(-c2ccccc2)n1C was read as APOBEC3A inh 0.0, NRP1-CendR mod 31.9*, ALR H2O2 inh -9.8, M18AAP inhibitor 0.2, A3G deaminase -3.6 and CR mimetic SO 93.1.
For C=CCn1c(-c2ccccc2[N+](=O)[O-])n[nH]c1=S the results were APOBEC3A inh -4.4, NRP1-CendR mod 15.5, ALR H2O2 inh 89.4*, M18AAP inhibitor 2.1, A3G deaminase 9.7 and CR mimetic SO 107.5.
For O=C(C1CCCCC1)N1CCN=C1SCc1cccnc1 the results were APOBEC3A inh -28.2, NRP1-CendR mod 1.4, ALR H2O2 inh 99.9*, M18AAP inhibitor 8.2, A3G deaminase -6.0 and CR mimetic SO 110.9.
Screening c1ccc(-c2noc(CSc3nc4ccccc4o3)n2)cc1 returned APOBEC3A inh -0.3, NRP1-CendR mod 3.5, ALR H2O2 inh 86.3*, M18AAP inhibitor 3.3, A3G deaminase -1.9 and CR mimetic SO 89.1.
`Cc1ncc(CO)c(CNc2ccc(Oc3ccccc3)cc2)c1O` gave APOBEC3A inh -0.6, NRP1-CendR mod 3.3, ALR H2O2 inh 98.1*, M18AAP inhibitor 3.4, A3G deaminase -8.3 and CR mimetic SO 91.4.
Screening CC(=O)OCC1(C)CN(c2ccccc2)N(C(C)=O)C1=O (stereo not drawn) returned APOBEC3A inh 3.1, NRP1-CendR mod -7.4, ALR H2O2 inh 57.1, M18AAP inhibitor 4.6, A3G deaminase -5.5 and CR mimetic SO 74.8.
